The whole screen tested about 310,000 compounds, of which about 17,000 (5.5%) were called active. Not shown: some 11% with an inconclusive outcome. The sample holds actives, similar compounds and a random draw of the others, so the mix is not that of the screen. Calls follow the shape of the dose curve; as a rule, active = well fitted inhibition curve with a large enough effect; inconclusive = small, poorly fitted or top-dose-only effect, or effect the other way; inactive = no such curve, though single readings can be large or run the other way.
Target: Nuclear receptor ROR-gamma (Mus musculus) (UniProt P51450)
Experiment: qHTS for inhibitors of ROR gamma transcriptional activity; also: nearly all actives have a fitted effect of over 60% in size
Conditions: Drosophila S2 Gal4-RORgamma UAS-luciferase reporter, 20 h; series mostly up to 53.6 µM; activity change, negative = inhibition: at the top concentration
How it was run: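 In this cell-based reporter format, copper sulfate (700 uM final) drives Gal4–ROR gamma fusion expression from a metallothionein promoter in Drosophila Schneider cells; compounds preincubated 1 hr, reporter read after 20 hr at ambient temperature.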
% is scaled to controls: 0 for no effect and ±100 for the full control effect; potency is read from the fitted curve at half-maximal effect.

Nuclear receptor ROR-gamma (Mus musculus), sequence (P51450 whole entry, looked up): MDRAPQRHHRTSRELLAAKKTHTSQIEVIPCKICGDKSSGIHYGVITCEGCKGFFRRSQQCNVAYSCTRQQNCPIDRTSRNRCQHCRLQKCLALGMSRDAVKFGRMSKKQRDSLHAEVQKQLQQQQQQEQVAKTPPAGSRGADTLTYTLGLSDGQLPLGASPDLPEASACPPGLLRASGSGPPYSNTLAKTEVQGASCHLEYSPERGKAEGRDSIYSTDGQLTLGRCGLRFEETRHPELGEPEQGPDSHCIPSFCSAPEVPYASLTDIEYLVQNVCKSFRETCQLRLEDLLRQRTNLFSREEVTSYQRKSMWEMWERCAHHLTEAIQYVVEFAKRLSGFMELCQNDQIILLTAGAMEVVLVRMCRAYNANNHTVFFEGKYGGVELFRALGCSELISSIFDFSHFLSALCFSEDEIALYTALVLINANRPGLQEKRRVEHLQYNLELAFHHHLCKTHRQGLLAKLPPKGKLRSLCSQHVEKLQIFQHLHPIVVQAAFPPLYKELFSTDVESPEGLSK

Activity change, negative = inhibition, inactive:
CCOc1ccc(N(CC)S(=O)(=O)c2cccc3nsnc23)cc1 -23.8%, O=C(CN(C(=O)c1csnn1)c1cccc(Cl)c1)NC1CCCC1 0.687%, CCC(=O)Nc1nnc(S(=O)(=O)N(CC(C)C)c2ccccc2)s1 -21.1%, COc1cc2[nH]c(=O)n(CCC(=O)NC3CCN(Cc4ccccc4)CC3)c(=O)c2cc1OC -7.87%, COC(=O)C(NC(C)=O)(Nc1nc2c(s1)CCCC2)C(F)(F)F (centres undefined) 0.2%, COc1ccc(OCC(=O)Nc2ccc(NC(=O)c3ccco3)c(C)c2)cc1 0.594%, CCn1cc(C(=O)N[C@@H](C)C(=O)NCCO)c(=O)c2cc3c(cc21)OCO3 1.23%, COCCN1CCN(C(=O)c2cc(COc3ccc(F)cc3Cl)on2)CC1 4.15%, Cc1sc2ncn(CC(=O)NCCCC(=O)NCc3ccc(F)cc3)c(=O)c2c1C 3.51%, O=C(CCCN1C(=O)/C(=C\c2ccccc2)SC1=S)Nc1ccccc1O -38.6%, CC(/C=N/NC(=O)c1ccncc1)=C\c1ccco1 -2.2%, Cc1nc2ccccc2c(=O)n1Cc1ccc([N+](=O)[O-])cc1 -3.36%, CC(=O)N1CC(=O)N(CC(=O)Nc2ccc(Br)cc2)C1=S -36.4%, COC(=O)c1c(C)[nH]c(C(=O)NCCc2ccc(S(N)(=O)=O)cc2)c1C 24.7%, Cc1cn([C@H]2CC(F)[C@@H](CO)O2)c(=O)[nH]c1=O (some centres undefined) -17.9%, Cc1cc2[nH]ncc2cc1NC(=S)NC(=O)c1ccccc1 -29.8%, CC(=O)Nc1ccc(S(=O)(=O)NC2Cc3ccccc3C2)cc1 38.5%, O=c1oc(/C=C/c2ccccc2)nc2ccccc12 0.954%, CC(=O)Nc1ccc(C(=O)Nc2nc(-c3cc(C)n(Cc4ccccc4)c3C)cs2)cc1 3.29% [at 10 µM], Cc1ccc(N2CCN(c3ccc([N+](=O)[O-])cn3)CC2)c(C)c1 -2.68%, COC(=O)c1ccc2c(=O)n(CCN3CCOCC3)c(SCC(=O)Nc3cccc(OC)c3)nc2c1 14.3%, COc1cccc(NC(=O)CN(C)C(=O)Cc2ccc(Cl)cc2Cl)c1 3.05%, COc1cccc(OCc2nnc3n2N=C(c2ccccc2)C(CC(=O)O)S3)c1 (centres undefined) -7.78%, CCc1cccc(C)c1NS(=O)(=O)c1cc(Br)cnc1N -4.25%, CC(=O)Nc1ccc(NC(=O)CCCNC(=O)c2ccc(Cl)cc2)cc1 9.12%, O=C1CCCC2=C1C(c1ccccc1)n1c(s/c(=C/c3cccc(F)c3)c1=O)=N2 (centres undefined) 1.43%, Cn1cc([N+](=O)[O-])c(C(=O)Nc2cnn(Cc3ccc(F)cc3)c2)n1 39.6%, Cc1cccc(-c2nc(CS(=O)CC(=O)NC(C)CCc3ccccc3)c(C)o2)c1 (centres undefined) 43.4%, CCOC(=O)c1c(-c2cccc(C)c2)csc1NC(=O)c1c(-c2ccccc2)noc1C -5.37%, Cc1ccc(N(CC(=O)NCC2CCCO2)C(=O)CNS(=O)(=O)c2ccc(Cl)cc2)cc1 (centres undefined) 37.3%, Cc1ccc(C(=O)N2CC(=O)Nc3ccc(F)cc3C2c2ccc(F)cc2)cc1 (centres undefined) 40.3%, Cc1c(C)c(C)c(S(=O)(=O)N2CCC3(CC2)OCCO3)c(C)c1C -34.3%, CCOC(=O)c1ccc(NC(=O)c2ccc(NC(=O)C3CCCO3)cc2)cc1 (centres undefined) -2.12%, CC(=O)N1CCN(c2cccc(C)c2C)CC1 -8.54%, COc1ccc(-c2cc(C(=O)NCCCN3CCOCC3)no2)cc1 -20.5%, Cc1cccn2c(=O)c(C=O)c(Nc3ccc(S(N)(=O)=O)cc3)nc12 -41.3%, COc1ccc(Cl)cc1C(=O)NNC(=O)c1nc2nc(C)cc(C)n2n1 -7.86%, CCOC(=O)N1CCN(Cc2nc3cc(NC(=O)CC)ccc3n2CC)CC1 -9.43%, Cc1cccc(N(Cc2ccccc2)C(=O)c2ccccc2F)c1 2.6%, CCOc1ccc2[nH]c(=O)c(CN(CCCO)S(=O)(=O)c3ccc(F)cc3)cc2c1 12.8%, COc1ccc(C(=O)N2CCCCC2C(=O)Nc2ccc(-n3nc(C)cc3C)cc2)o1 (centres undefined) 5.06%, Cn1c(=O)n(C)c2cc(C(=O)Nc3ccc(Br)cc3)ccc21 -36.7%, COC(=O)c1cc(OC)c(OC)cc1NC(=O)CSc1ccc(C)cc1 -14.2%, CSc1ncc(C(=O)Nc2ccc(C)cc2C)c(C)n1 11.4%, Cc1cc(C(F)(F)F)nc(SCC(=O)Nc2nccs2)n1 -16.2%, CN(C)C(=S)Nc1ccc(Br)cc1Cl -7.55%, O=S(=O)(NC1CCCCC1N1CCCCC1)c1ccc(Cl)cc1 (centres undefined) -5.75%, COC(=O)c1sc(=S)n(-c2ccccc2)c1N 0.645%, Cc1ccccc1NC(=S)Nc1cccc([N+](=O)[O-])c1 -34%, Cc1cc(S(=O)(=O)Nc2ccc(C(=O)NCC(c3ccco3)N3CCCC3)cc2)ccc1F (centres undefined) -3.88%, CCOc1ccc(C)cc1S(=O)(=O)NC1CCCCCC1 1.67%, COc1ccc(CCNC(=O)CCC(=O)NC2CCCCC2)cc1OC 16.7%, O=C(NC(=S)Nc1ccc(Cl)c(C(=O)O)c1)c1cncc(Br)c1 -14.7%, COc1ccc(CNC(=O)[C@H](Cc2c[nH]c3ccccc23)NC(C)=O)cc1OC -14.9%, Cc1ccc(S(=O)(=O)NCC(=O)N2CCOCCOCCOCCOCC2)cc1 -12.4%, CN(Cc1ccc(F)cc1Cl)S(=O)(=O)c1cccs1 13.6%, COc1ccc(-c2cc(C(=O)N3CCN(c4ccc(F)cc4)CC3)no2)cc1 4.47%, COC(=O)Cc1cnc(NC(=O)CSc2nc(C(C)C)cc(=O)[nH]2)s1 9.69%, COCCn1cnc2c1c(=O)n(Cc1ccc(Br)cc1)c(=O)n2Cc1ccccc1 -20.4%, O=C(CN1CCN(c2ccc(Cl)cc2)CC1)c1ccccc1 0.492%, COc1ccc(S(=O)(=O)N2CCN(C)CC2)c(C)c1 16.1% [at 1.91 µM], O=C(/C=C/c1ccc2c(c1)OCO2)NCc1cn2cc(Cl)ccc2n1 -15.5%, O=C(Nc1cccc(Cl)c1Cl)c1ccccc1NC(=O)C1CC=CCC1C(=O)O (centres undefined) 25.4%, Nc1nc(-c2ccccc2)cc(-c2ccccc2)n1 -7.58%, N#Cc1ccc(/C=C2\CCn3c2nc2cc(C(=O)O)ccc2c3=O)cc1 38.3%, CCCCn1c(N)c(N(CCOC)C(=O)c2oc3ccc(OC)cc3c2C)c(=O)[nH]c1=O -16.9%, COc1ccc2[nH]c(C(=O)N3CCN(C)CC3)c(C)c2c1 11.6%, Cc1nc2ccccc2c(C)c1C(=O)c1ccc(F)cc1 -4.49%, O=C(Nc1cccc(-n2cnnn2)c1)c1cccnc1 12.2%, CCOc1ccccc1NC(=O)NC1CCCCCCC1 -21.3%, CC12CN(Cc3ccccc3)CC(C)(CN(Cc3ccccc3)C1)C2=NO 2.79%, CSc1ccccc1NC(=O)Cc1ccc(Br)cc1 -7.65%, O=C(NNC(=S)Nc1ccccc1)c1cccc(S(=O)(=O)N2CCOCC2)c1 -23.5%, CCCC1=Nc2cc(C(=O)NCCN3CCCC3)ccc2Sc2ccccc21 -10.6%, CCN1CCN(CCNC(=O)c2ccc3c(c2)NC(=O)/C(=C\c2ccc(OC)c(OC)c2)S3)CC1 0.716%, COc1ccc(-c2oc3ncnc(NCCCO)c3c2-c2ccc(OC)cc2)cc1 22.4%, CCCn1nc(NS(=O)(=O)c2ccc(F)cc2)c2cc3ccccc3nc21 5.21%, COC(=O)c1sccc1NC(=O)c1ccc(Cl)cc1 -3.43%, CC1CCCN(CC(=O)Nc2cc(Cl)ccc2Oc2ccccc2)C1 (centres undefined) 4.22%, O=C(CCc1ccccc1)NNC(=O)c1ccc(Br)cc1 -0.842%, O=C(CN1C(=O)S/C(=C\c2ccccc2F)C1=O)NCCCn1ccnc1 -32.2%, CC(C)(C)NC(=O)C(=O)NN=C1CCCCCCC1 -6.76%, Cc1cccc(NC(=O)c2cccc(C(=O)Nc3cccc(C)c3C)n2)c1C -10.9% [at 1.91 µM], CCC(C)[C@H](NC(=O)N1CCn2c1nc1ccccc12)C(=O)NCc1ccc(OC)cc1 (some centres undefined) 22.2%, CCc1cccc(NC(=O)CCCN2C(=O)C(c3ccccc3)Oc3cccnc32)c1 (centres undefined) 18%

Potency, active:
Cc1cccc(OCC(=O)NC(=S)Nc2ccccc2N2CCOCC2)c1 11.2 µM, C/C(=N\NC(=S)NC(C)C)c1ccc(C(C)(C)C)cc1 1 µM, COc1ccc(/C=C2/S/C(=N/N=C3\CC4CCC3(C)C4(C)C)NC2=O)cc1 (centres undefined) 10 µM, COc1ccc(CN2CN(C3CCCC3)CSC2=S)cc1 7.94 µM, COc1ccc(-c2csc3nc(-c4ccccc4F)oc(=O)c23)cc1OC 11.2 µM, CC(C)c1cc(C(=O)N/N=C/c2ccoc2)c(O)c(C(C)C)c1 5.62 µM, O=C(C/C(=N\NC(=O)c1ccccc1Br)C(F)(F)F)c1cccs1 14.1 µM, CCCc1cc(-c2n[nH]c(=S)n2Cc2ccccc2)cs1 4.47 µM, CCC(C)c1ccc(NC(=S)NCc2ccccn2)cc1 (centres undefined) 2.51 µM, CCCc1ccc(-c2csc(NC(=O)Cc3cccs3)n2)cc1 12.6 µM, CN(C)CCn1c(=S)[nH]c2ccc(Cl)cc2c1=O 10 µM, CCCc1nnc(NC(=O)c2cc(OC)cc(OC)c2)s1 11.2 µM, COc1cc2[nH]c(=S)n(Cc3ccc(C)o3)c(=O)c2cc1OC 5.01 µM, CCCn1c(C2CCCN2c2nc(-c3ccc(OC)cc3)cs2)nc2ccccc21 (centres undefined) 2 µM, Cc1cc(C)nc(-n2nc(C)cc2NC(=O)c2ccc(F)cc2F)n1 0.178 µM, Cn1nnc(NC(=S)NC(=O)c2ccccc2)n1 3.55 µM, Cc1ccc(-n2c(-c3ccc(Cl)cc3)n[nH]c2=S)cc1 3.16 µM, CCS(=O)(=O)N1Cc2ccccc2CC1C(=O)Nc1nc2ccc(F)cc2s1 (centres undefined) 4.47 µM, CCn1c(-c2ccncc2)n[nH]c1=S 5.01 µM, COc1ccccc1-n1nnnc1S(=O)(=O)Cc1ccc(Cl)cc1 11.2 µM, Cc1cccc(/C=N/NC(=O)CNc2cccc3ccccc23)n1 14.1 µM, CCCCN1CCNC1=S 12.6 µM, CSc1nc(C)cc(SC(C(C)=O)C(=O)Nc2ccccc2)n1 (centres undefined) 8.91 µM

Potency, inactive:
Cc1cccc(C(=O)N2CCCN(C(=O)c3cccc(C)c3)CC2)c1

Source: PubChem BioAssay AID2551 (National Center for Advancing Translational Sciences (NCATS), 2010)
